LANA-H2B inh – blocks KSHV LANA binding to histone H2A/H2B. Q9QR71. cell-free LANA-H2A/H2B peptide, fluorescence polarization. inhibition, % (test concentration not listed). 0.6% of 320,000 active. AID 2629; in the data active means inhibition mostly above about 10%, no sharp cut-off; inactive means mostly below about 6.7%
Target sequence (Q9QR71 whole entry, looked up): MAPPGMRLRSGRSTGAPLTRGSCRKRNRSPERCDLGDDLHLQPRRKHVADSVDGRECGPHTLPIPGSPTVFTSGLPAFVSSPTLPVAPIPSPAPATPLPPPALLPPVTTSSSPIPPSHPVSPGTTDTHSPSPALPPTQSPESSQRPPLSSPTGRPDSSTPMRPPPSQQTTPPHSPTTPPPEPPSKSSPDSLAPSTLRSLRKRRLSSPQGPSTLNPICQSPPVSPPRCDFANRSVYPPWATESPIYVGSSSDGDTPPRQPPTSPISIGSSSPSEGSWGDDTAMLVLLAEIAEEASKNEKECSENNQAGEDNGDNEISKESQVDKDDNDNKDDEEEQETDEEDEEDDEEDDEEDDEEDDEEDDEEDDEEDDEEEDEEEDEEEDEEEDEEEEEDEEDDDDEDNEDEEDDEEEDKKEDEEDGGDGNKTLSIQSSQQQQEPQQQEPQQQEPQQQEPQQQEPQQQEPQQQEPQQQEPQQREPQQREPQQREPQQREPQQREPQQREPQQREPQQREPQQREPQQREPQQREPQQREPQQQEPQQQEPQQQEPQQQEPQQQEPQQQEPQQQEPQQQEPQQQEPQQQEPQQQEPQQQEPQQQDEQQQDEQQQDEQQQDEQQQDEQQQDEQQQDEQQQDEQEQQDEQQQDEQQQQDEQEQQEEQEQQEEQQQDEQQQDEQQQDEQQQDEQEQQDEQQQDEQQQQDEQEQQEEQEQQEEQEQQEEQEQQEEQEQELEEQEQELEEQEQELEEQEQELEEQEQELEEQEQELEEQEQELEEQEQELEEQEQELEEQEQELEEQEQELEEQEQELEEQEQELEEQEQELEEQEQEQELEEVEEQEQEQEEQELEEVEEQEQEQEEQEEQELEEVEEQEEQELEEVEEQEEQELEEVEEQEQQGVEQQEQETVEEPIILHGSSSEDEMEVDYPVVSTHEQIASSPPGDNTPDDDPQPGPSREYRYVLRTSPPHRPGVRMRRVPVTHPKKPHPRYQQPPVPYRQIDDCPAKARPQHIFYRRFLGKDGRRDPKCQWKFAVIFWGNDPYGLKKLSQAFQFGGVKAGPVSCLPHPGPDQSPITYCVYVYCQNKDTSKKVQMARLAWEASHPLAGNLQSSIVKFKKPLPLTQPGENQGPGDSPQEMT
cardiac RTF act – cardiac RTF calcium sensitization; activation, % at 7.2 µM; IANBD-labeled TnC RTF fluorescence at EC20 calcium; 0% EC20 calcium, 100% full calcium; 0.24% of 340,000 active; AID 493008;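 active means activation above the mean over all tested compounds plus 3 SD, cut at about 30% in these data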;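 further: rise in fluorescence read as greater calcium sensitivity of cardiac thin filaments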
Keap1 Nrf2 FP – Keap1-Nrf2 (human) interaction inhibition. Keap1 Kelch-Nrf2 peptide fluorescence polarization, 1536-well. AID 504523. 0.15% of 340,000 active. inhibition, % at 9.4 µM. Q14145; in the data active means inhibition above about 12%;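 further: human Keap1 Kelch domain with fluorescein labeled Nrf2 9mer peptide probe; 0% = neutral control wells and 100% = peptide positive control; higher means more block of Keap1 binding to Nrf2 peptide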
C-LANA FP – blocks KSHV LANA C-terminal domain binding to DNA; AID 504423; inhibition, % at 9 µM; 0.078% of 340,000 active; MBP-C-LANA/FAM-LBS DNA binding, fluorescence polarization;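 active means highest replicate inhibition at or above 60% at 9 µM, even if other replicates fall short; inactive means all replicates below 60% inhibition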;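 further: 0% = neutral control wells and 100% = 4 µM acridine orange control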
Cardiac RTF inh – cardiac RTF calcium desensitization; P19429+P45379; 0.12% of 340,000 active; IANBD-labeled cardiac RTF, Ca2+ fluorescence; inhibition, % at 7.15 µM;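 active means inhibition above the mean inhibition of all tested compounds plus 3 SD, cut at about 17% in these data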;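 further: assay run at fixed EC70 calcium of 1.6 mM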
Keap1 TSA – binders of human Keap1 Kelch domain; Keap1 Kelch thermal shift, delta Tm; active compounds read high; shares compounds with Keap1 Nrf2 FP; AID 651823; 8% of 400 active; max delta Tm, degrees C; in the data active means max delta Tm above about 0.48 degrees C
Sypro dye melt – counter-screen for Keap1 thermal shift hits: dye-only artifacts | shares compounds with Keap1 Nrf2 FP | Sypro Orange dye-only thermal melt, no protein, delta Tm; top dose 26 µM | delta Tm, degrees C (concentration not given with the values) | 140 tested, under 10 active | AID 651858;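 active means at highest dose tested, delta Tm positive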
An asterisk follows results filed as active; i = inactive; . = no result shown; + = active, no number. An excerpt weighted towards active compounds, which were near 1% of everything screened.

SMILES | LANA-H2B inh | cardiac RTF act | Keap1 Nrf2 FP | C-LANA FP | Cardiac RTF inh | Keap1 TSA | others
Cn1cccc1/C=C1\SC(=Nc2ccccc2)NC1=O | -0.2 | -0.9 | -3.0 | -4.9 | 0.1 | .
CCOc1ccc(OCCCC(=O)N(CC)CC(=O)Nc2c(F)cccc2F)cc1 | 35.5* | 1.1 | 35.8* | 22.8 | -11.8 | -0.15 | Sypro dye melt=-26.8
COc1ccc(OC)c(S(=O)(=O)Nc2ccc(F)cc2)c1 | 16.6 | -7.8 | 12.3* | 3.0 | -1.2 | -0.08
CC1CCN(C(=O)Cn2cc(C(F)(F)F)ccc2=O)c2ccccc2S1 (stereo not given) | -5.3 | 7.7 | 49.3* | 21.4 | -11.4 | -0.1
Cc1ccc(/C=C2/SC(=O)NC2=S)o1 | . | 24.5 | 24.5* | 31.3 | -28.4 | 0.73*
Cc1cc(C)cc(NC(=S)N2CCC(NC(=O)c3ccco3)CC2)c1 | -0.2 | 3.9 | -2.5 | -1.1 | -14.1 | .
Cc1cccc(N2C(=O)c3cccc4c(N)ccc(c34)C2=O)c1 | 61.1* | + | 74.6* | 135.1* | i | -0.12 | Sypro dye melt=-26.4
Cc1ccc2oc(=O)c3cnn(CC(=O)NCCC(C)C)c3c2c1 | 2.8 | 1.6 | 31.0* | 0.0 | -2.9 | -0.17 | Sypro dye melt=-26.3
Nc1ccccc1SC/C=C/CSc1ccccc1N | -0.7 | -3.1 | -1.1 | 1.7 | 2.1 | .
OCC(O)C1OC(c2ccccc2)OC(CO)C1O (stereo not given) | . | 0.8 | -1.8 | -0.3 | -11.2 | .
CN1CC=C2C(C#N)=C(N)C(C#N)(C#N)[C@H](c3ccoc3)[C@H]2C1 | 18.4* | 50.5* | 26.6* | 58.0 | -56.4 | -0.08
O=C(CN1CCN(C(=O)CNC(=O)c2ccc3c(c2)OCO3)CC1)Nc1ccc(F)cc1 | -3.2 | 9.6 | 61.8* | . | -23.6 | -0.08
CN1C(=O)NC(c2ccccc2[N+](=O)[O-])C2=C1CCCC2=O (stereo not given) | 18.4 | 37.8* | 28.8* | 46.4 | -64.5 | 0.01 | Sypro dye melt=-34.5
Cc1ccc(N2CC(C(=O)Nc3c4c(nn3C(C)(C)C)CS(=O)(=O)C4)CC2=O)cc1 (stereo not given) | 2.5 | 1.6 | -3.6 | 1.2 | -5.3 | .
O=C(Cc1ccc(Br)cc1)NCCc1ccc(Cl)cc1Cl | -1.9 | 7.0 | -0.6 | -1.3 | -17.7 | .
COc1ccccc1NC(=S)N1CC(C)OC(C)C1 (stereo not given) | 4.8 | -5.7 | -4.9 | -1.1 | 2.5 | .
Cc1cc([N+](=O)[O-])nn1CCCC(=O)N1CCN(c2ccc(F)cc2)CC1 | 0.0 | 2.3 | -2.7 | 0.8 | 10.1 | .
COC(=O)c1cc(O)c(O)c(O)c1 | 8.1 | -3.1 | -2.5 | 3.5 | -2.2 | .
COc1ccc(C2OC34CCCCC3C(C#N)(C#N)C2(C#N)C(=N)O4)cc1 (stereo not given) | 5.2 | 23.8 | 22.1* | 45.2 | -34.3 | -0.08 | Sypro dye melt=-27.4
COc1cc(NC(=O)CSc2nc3cc(C)ccc3cc2C)c(C(=O)O)cc1OC | 1.0 | 1.4 | 16.4* | 10.1 | 0.2 | -0.12 | Sypro dye melt=-21.5
CCCC1C(C#N)=C(N)Oc2n[nH]c(C(C)(C)C)c21 (stereo not given) | -1.8 | -0.2 | -3.4 | -0.5 | -0.6 | .
Cc1cc(=O)c2c([nH]1)c(C)cc1[nH]c(C)c(C)c12 | 1.8 | 21.8 | 24.7* | 50.8 | -33.3 | -0.16 | Sypro dye melt=-25.6
Cn1nc(-c2ccccc2)c2nc3ccccc3nc21 | 95.4* | 52.5* | 53.7* | 33.3 | -8.8 | -0.08 | Sypro dye melt=-27.6
c1ccc(Oc2cccc(OCCCCN3CCCC3)c2)cc1 | -1.5 | -2.4 | 2.0 | -0.9 | -3.2 | .
Nc1ccc2c3c(cccc13)C(=O)N(c1ccccc1)C2=O | . | 971.9* | 31.5* | 19.3 | i | -0.06
SMILES | LANA-H2B inh | cardiac RTF act | Keap1 Nrf2 FP | C-LANA FP | Cardiac RTF inh | Keap1 TSA | others
Cc1ccc(C(=O)C(C)N2C(=O)NC(C)(c3ccccc3)C2=O)cc1 (stereo not given) | 3.6 | -0.5 | 2.5 | 0.7 | 3.5 | .
O=C(OCCc1ccccn1)c1cccc([N+](=O)[O-])c1 | . | -0.9 | -3.5 | -0.5 | -7.7 | .
COc1ccccc1-n1c(SCC(=O)N2CCc3ccccc32)nc2c(c1=O)SCC2 | 3.9 | 4.0 | -2.1 | -0.6 | -1.9 | .
CN(C)C(CNS(=O)(=O)c1cc([N+](=O)[O-])ccc1Cl)c1ccco1 (stereo not given) | 3.3 | 9.9 | -0.9 | 2.7 | 3.7 | .
CC1=C(C#N)c2nc(N)c(C#N)c(C)c2/C1=C\c1ccc(-c2ccccc2C(=O)O)o1 | . | -2.9 | 92.0* | 16.9 | 4.0 | 2.26*
CCC1OC23CCCCC2C(C#N)(C(=N)O3)C1(C#N)C#N (stereo not given) | 14.2 | 35.1* | 27.5* | 55.3 | -40.5 | -0.08 | Sypro dye melt=-31
CC(=O)Nc1ccc(NS(=O)(=O)c2ccc3c(c2)oc(=O)n3C)cc1 | -4.1 | 4.1 | 19.1* | 13.7 | -6.6 | -0.06
CCCCNC(=O)c1cn(CC)c2ccc(S(=O)(=O)N3CCCC3)cc2c1=O | 0.8 | -7.4 | 1.5 | -0.1 | 4.9 | .
COc1ccc(CC(=O)NCC(=O)N/N=C/c2ccc(C)o2)cc1 | 3.8 | -2.6 | -0.1 | 0.7 | -13.1 | .
COc1ccc(C(=O)Nc2nnc(S(=O)(=O)Cc3ccccc3)s2)cc1 | 0.0 | 1.8 | -0.4 | -1.5 | 5.8 | .
Cn1c(=O)c(N)c2c3c(c(Br)ccc31)C(=O)c1ccccc1-2 | 42.7* | + | 31.3* | 124.3* | i | 0.07
CC(C)CCN1C(=O)c2cccc3c(N)ccc(c23)C1=O | 14.4* | 658.5* | 70.5* | 96.1* | i | 0.11
CC(=O)OC1CCC2(C)C3CCC4(C)C(C(C)=O)CCC4C3CC3OC32C1 (stereo not given) | . | -1.5 | 3.8 | -1.3 | -3.9 | .
O=S1(=O)c2cccc3cccc(c23)N1CCBr | -5.7 | 0.8 | 1.0 | 1.1 | -9.5 | .
CC(Sc1nc2ccccc2s1)C(=O)Nc1nnc(C(C)C)s1 (stereo not given) | 1.8 | -1.8 | 70.6* | 81.3* | -4.3 | -0.04
CCn1c(=O)cc(OCC(=O)Nc2cccc(C)n2)c2ccccc21 | 4.0 | 9.9 | 6.9 | 0.0 | -15.1 | .
CCN1CCN(S(=O)(=O)c2ccc(Cl)c(C(=O)NC3CCC(C)CC3)c2)CC1 (stereo not given) | 2.2 | -0.8 | 28.8* | 13.1 | -1.5 | -0.09 | Sypro dye melt=-24.6

Source: PubChem BioAssay (several laboratories)
